Results taken from PubChem BioAssay AID1159580 (chemical genetic matrix, 2015).
Several values for one entry are separate records, joined by “and”; a condition that tells them apart may be missing. Equal values may be shown once. Out of some 5,500 compounds screened, about 2,000 (36%) were called active. Inconclusive results (about 18%) are left out. Rule as the data show it: active = normalized growth mostly below about 0.91 (no sharp cut-off); inconclusive = no clear call, values can overlap the other calls; inactive = mostly above about 0.92. The list shows a part of the results.

Test: chemical genetic growth profiling, strain panel (AID 1159580);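 also: tested at 20 µM; growth read once vehicle control cultures reached saturation at 30 °C; 1 = growth at the plate median or of vehicle wells; lower values mean less growth of the strain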
Conditions: S. cerevisiae deletion strains, growth OD

Measured: normalized growth

OC[C@H]1O[C@@H](O[C@H]2[C@H](O)[C@@H](O)[C@@H](O)O[C@@H]2CO)[C@H](O)[C@@H](O)[C@@H]1O
inactive: locus YAL013W, strain DEP1, active compounds read low 1.02 | locus YAL021C, strain ccr4, active compounds read low 1.01 | locus YAL026C, strain drs2, active compounds read low 1.01 | locus YAL030W, strain snc1, active compounds read low 1 | locus YBL061C, strain skt5, active compounds read low 1 | locus YBR009C, strain hhf1, active compounds read low 1.06 | locus YBR021W, strain FUR4, active compounds read low 1.04 | locus YBR023C, strain chs3, active compounds read low 1.01 | locus YBR171W, strain sec66, active compounds read low 0.996 | locus YBR229C, strain ROT2, active compounds read low 1 | locus YBR231C, strain swc5, active compounds read low 1 | locus YBR279W, strain paf1, active compounds read low 0.993 | locus YCL011C, strain gbp2, active compounds read low 1.02 | locus YCL016C, strain dcc1, active compounds read low 1.01 | locus YCL029C, strain bik1, active compounds read low 1.01 | locus YCL061C, strain MRC1, active compounds read low 1 | locus YCL069W, strain vba3, active compounds read low 1.01 | locus YCR088W, strain abp1, active compounds read low 0.997 | locus YDL005C, strain med2, active compounds read low 0.986 | locus YDL035C, strain GPR1, active compounds read low 1.04 | locus YDL040C, strain nat1, active compounds read low 0.994 | locus YDL074C, strain BRE1, active compounds read low 1.09 | locus YDL101C, strain DUN1, active compounds read low 1.01 | locus YDL134C, strain PPH21, active compounds read low 1.01 | locus YDL185W, strain tfp1, active compounds read low 1.02 | locus YDL192W, strain arf1, active compounds read low 1.03 | locus YDR001C, strain nth1, active compounds read low 0.999 | locus YDR069C, strain doa4, active compounds read low 0.981 | locus YDR101C, strain arx1, active compounds read low 1.02 | locus YDR137W, strain rgp1, active compounds read low 1.01 | locus YDR159W, strain sac3, active compounds read low 0.972 | locus YDR162C, strain NBP2, active compounds read low 1.02 | locus YDR195W, strain ref2 0.958 | locus YDR297W, strain sur2, active compounds read low 1 | locus YDR318W, strain mcm21, active compounds read low 0.994 | locus YDR334W, strain swr1, active compounds read low 0.996 | locus YDR335W, strain msn5, active compounds read low 1.01 | locus YDR388W, active compounds read low 1.02 | locus YDR392W, strain spt3, active compounds read low 0.957 | locus YDR502C, strain sam2, active compounds read low 0.992 | locus YEL003W, strain gim4, active compounds read low 1.02 | locus YEL037C, strain rad23, active compounds read low 1.01 | locus YEL061C, strain CIN8 (second series), active compounds read low 0.999 | locus YEL061C, strain CIN8, active compounds read low 1.01 | locus YER015W, strain faa2, active compounds read low 0.995 | locus YER016W, strain bim1, active compounds read low 1 | locus YER110C, active compounds read low 1.02 | locus YER111C, strain swi4, active compounds read low 1 | locus YER155C, strain BEM2 (second series), active compounds read low 0.987 | locus YER155C, strain BEM2, active compounds read low 1.02 | locus YER167W, strain BCK2, active compounds read low 1.01 | locus YFR010W, strain ubp6, active compounds read low 0.99 | locus YGL078C, strain dbp3, active compounds read low 1.03 | locus YGL086W, strain mad1, active compounds read low 1.04 | locus YGL167C, strain pmr1, active compounds read low 0.999 | locus YGL173C, strain kem1, active compounds read low 1 | locus YGL227W, strain vid30, active compounds read low 1 | locus YGL240W, strain doc1, active compounds read low 1.03 | locus YGL248W, strain PDE1, active compounds read low 1.01 | locus YGL253W, strain hxk2, active compounds read low 1.03 | locus YGR078C, strain PAC10, active compounds read low 1.03 | locus YGR135W, strain pre9, active compounds read low 1.02 | locus YGR252W, strain gcn5, active compounds read low 1 | locus YHR013C, strain ard1, active compounds read low 0.997 | locus YHR027C, strain rpn1, active compounds read low 1.02 | locus YHR030C, strain SLT2, active compounds read low 1.01 and 0.972 | locus YHR079C, strain IRE1 (second series), active compounds read low 1.01 | locus YHR079C, strain IRE1, active compounds read low 0.96 | locus YHR094C, strain hxt1, active compounds read low 1.05 | locus YHR129C, strain ARP1, active compounds read low 1.02 | locus YHR142W, strain chs7, active compounds read low 1.02 | locus YHR200W, strain rpn10, active compounds read low 1.02 | locus YIL066C, strain RNR3, active compounds read low 1.02 | locus YIL073C, strain SPO22, active compounds read low 1.12 | locus YIL125W, strain kgd1, active compounds read low 1.01 | locus YIR030C, strain dcg1, active compounds read low 1.01 | locus YJL092W, strain hpr5, active compounds read low 1.02 | locus YJL095W, strain BCK1 (second series), active compounds read low 0.995 | locus YJL095W, strain BCK1, active compounds read low 1.02 and 1.06 | locus YJL115W, strain asf1, active compounds read low 0.99 | locus YJL129C, strain trk1, active compounds read low 0.987 | locus YJL134W, strain LCB3, active compounds read low 1 | locus YJL154C, strain vps35, active compounds read low 0.991 | locus YJL164C, strain tpk1, active compounds read low 1.02 | locus YJL166W, strain qcr8, active compounds read low 1.03 | locus YJL168C, strain set2, active compounds read low 1.03 | locus YJL187C, strain SWE1 (second series), active compounds read low 1.02 | locus YJL187C, strain SWE1, active compounds read low 1 | locus YJR043C, strain POL32, active compounds read low 1.02 | locus YJR066W, strain TOR1, active compounds read low 0.921
